LMNA splice mod – changes lamin A minigene splicing in HeLa cells; HeLa LMNA splicing GFP/RFP minigene ratio, 48 h; Potency, µM (doses to about 46.1 µM), actives largely listed as inhibitors; 200,000 compounds, 0.01% hits; active = well fitted inhibition curve with a large enough effect in the signal ratio, with a control signal flat, not every such curve was filed as active; inconclusive = small, poorly fitted or top-dose-only effect, or effect the other way, or a change in a side signal; the % refers to the signal ratio
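Read-out is the ratio of GFP to DsRed2 object intensity, acquired by 488 nm laser-scanning cytometry on HeLa lamin A-EGFP minigene reporter cells. Compound incubation 48 hrs at 37 °C in Opti-MEM with 2% FBS; DMSO 0.5% final.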
Luc counter – Kinase-Glo luciferase inhibition (counter-screen); Q27757; Kinase-Glo luciferase, ATP luminescence, 8 min; Potency, µM (series often up to 38.3 µM), most hits filed as inhibitors; 200,000 compounds, 0.28% hits; AID 1379; active = well fitted inhibition curve with a large enough effect; inconclusive = small, poorly fitted or top-dose-only effect; also: nearly all actives have a fitted effect of over 60% in size
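Kinase-Glo luciferase light output from ATP and luciferin was measured with 10 uM ATP, within the enzyme's linear range. Buffer: 50 mM imidazole pH 7.2, 50 mM KCl, 7 mM MgCl2, 0.01% Tween 20, 0.05% BSA; luminescence read after 8 min at ambient temperature.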
ALDH1A1 inh – inhibitors of human aldehyde dehydrogenase 1A1 | Potency, µM (series often up to 75.3 µM), most hits filed as inhibitors | 220,000 compounds, 7.3% hits | Purified ALDH1A1, NADH fluorescence, propionaldehyde substrate | P00352
Target sequence (P00352 whole entry, looked up): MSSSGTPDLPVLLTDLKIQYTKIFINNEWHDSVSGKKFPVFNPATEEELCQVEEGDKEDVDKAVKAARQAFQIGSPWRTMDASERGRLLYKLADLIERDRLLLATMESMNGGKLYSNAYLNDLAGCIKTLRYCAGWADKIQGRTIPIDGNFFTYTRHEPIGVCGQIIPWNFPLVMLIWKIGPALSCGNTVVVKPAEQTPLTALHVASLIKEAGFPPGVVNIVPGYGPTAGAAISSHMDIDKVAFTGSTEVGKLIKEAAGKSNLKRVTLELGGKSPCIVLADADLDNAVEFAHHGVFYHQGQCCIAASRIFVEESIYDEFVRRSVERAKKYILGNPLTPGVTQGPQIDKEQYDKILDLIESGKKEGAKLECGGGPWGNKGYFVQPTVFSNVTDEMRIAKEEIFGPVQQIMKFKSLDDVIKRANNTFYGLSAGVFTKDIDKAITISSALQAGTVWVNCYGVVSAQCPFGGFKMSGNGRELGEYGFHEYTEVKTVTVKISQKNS
HPGD inh – blocks human HPGD enzyme activity. Potency, µM, actives largely listed as inhibitors. P15428. purified HPGD, NADH fluorescence kinetic, PGE2 substrate. 150,000 compounds, 4.3% hits
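20 nM HPGD preincubated 15 min at room temperature with compound in 50 mM Tris-HCl pH 8, 0.01% Tween 20. Started with 1 mM NAD+ and 30 uM prostaglandin E2; NADH fluorescence (360/450 nm) read 5 times over 30-s intervals, last minus first.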
IMPase inh – cell-permeable inhibitors of inositol monophosphatase (IMPase) | AID 901 | 120,000 tested, under 10 active | inhibition (IP1 accumulation), % at 46.1 µM | CHO-M1 cells, IP1 accumulation, HTRF TR-FRET ratio | P97697; active = well fitted curve in the direction sought with a large enough effect in the signal ratio, not every such curve was filed as active; inconclusive = small, poorly fitted or top-dose-only effect, or a change in a side signal; inactive = no such curve, though single readings can be large or run the other way; the % refers to the signal ratio;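 also: cells stimulated with carbachol in lithium chloride buffer; higher means more IMPase inhibition seen as more IP1 and lower FRET ratio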
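CHO-M1, 2000 cells/well, cultured 16–30 h; cpd up to 46 uM; carbachol (50 uM solution, stimulation buffer w/ 50 mM LiCl, pH 7.4), 30 min 37C; IP-One TR-FRET, 10 min RT; Ex 320/Em 665, 620; Hill-fit AC50.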
PNC assembly inh – blocks assembly of the perinucleolar compartment. 140,000 compounds, 3.1% hits. activity change (PNC), negative = inhibition, % at 10 µM. PC3M PTB-GFP, PNC prevalence imaging, 16 h; stronger effect = lower value;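 active = readout at or below -70, meaning at least 70% loss of cells showing the perinucleolar compartment, a nuclear body marking cancer cells; inconclusive = readout between -30 and a set limit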
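PC3M cells stably expressing PTB-GFP, 750–1000 cells/well, treated 16 h at 37 °C with compound (23 nl of library stock), in duplicate. After paraformaldehyde fixation and Hoechst stain, imaged at 20x; PNC prevalence scored by image analysis.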
A number is an active result; 0 = inactive; ? = inconclusive; - = no result shown; ! = a repeat was not active; [ ] = remark or other dose. Shown are actives, neighbours in structure and some others; about 10% of the full set was active somewhere. Unless noted, calls follow the shape of the dose curve; as a rule, active = well fitted inhibition curve with a large enough effect (not every such curve was filed as active); inconclusive = small, poorly fitted or top-dose-only effect, or another doubt; inactive = no such curve, though single readings can be large or run the other way.

SMILES	LMNA splice mod	Luc counter	ALDH1A1 inh	HPGD inh	IMPase inh	PNC assembly inh
CC1(C)CC(=O)C(C(N)=NC(=O)c2ccccc2)=C(O)C1	-	0	10µM	-	-	-
O=C(O)C1Cc2c([nH]c3ccccc23)C(c2coc3ccccc3c2=O)N1 (stereo not given)	-	0	0	0	-	-
CCOc1ccc(NC(=O)CN2CCN(CC(=O)Nc3ccc4c(c3)OCO4)CC2)cc1	0	0	?	0	0	?
Cc1cc(C)c(NC(=S)NC(=O)c2c(Cl)c(C)nn2C)c([N+](=O)[O-])c1	?	0	?	0	-	?
O=C1[C@H]2[C@H]3[C@H](O)[C@H](O)C/C(=N/OC[C@@H](O)COCc4ccco4)[C@@H]3CC[C@@H]2C(=O)N1C1CCCCC1	-	-	0[13.5 µM]	-	-	-
Cc1ccc(NC(=O)CSC2=C(C#N)C(c3ccco3)C3=C(CCCC3=O)N2)cc1 (stereo not given)	?	0	?	?	0	0
CC(NC(=O)/C(=C\c1cccc([N+](=O)[O-])c1)NC(=O)c1ccco1)C(=O)O (stereo not given)	0[0.0737 µM]	0	6.31µM	28.2µM	0	0
Cc1ccc(-c2c(C(=O)Nc3ccccc3F)oc(=O)c3ccccc23)cc1	0	-	-	-	-	-
COc1ccccc1NC(=O)c1ccc(-c2ccccc2[N+](=O)[O-])o1	-	0	7.9µM	-	-	-
CN1CC2(C)OC(=O)C(Cl)=C2CC1c1ccccc1 (stereo not given)	0	0	12.6µM	0	-	0
Cc1cc(C(=O)Nc2cccc([N+](=O)[O-])c2)c(C)o1	0	0	0	0	-	-109.0
CCCc1nc(SC)ncc1C(=O)N1CCN(c2ccc(Cl)cc2)CC1	0	-	-	-	-	-
CCSc1nnc(NC(=O)c2cccc(OCc3c(C)noc3C)c2)s1	?	0	?	25.1µM	0	-111.3
O=S(=O)(c1cccc2nsnc12)N1CCN(c2ccc(F)cc2)CC1	0[9.22 µM]	0	0	-	-	-
Cc1cc(N)ccc1N1CCCC1	0	0	25.1µM	0	0	0
COc1cccc(/C=N/n2nnc3c(cnn3-c3ccccc3)c2=O)c1	0	0	0.891µM	?	0	0
Cc1ccccc1NC(=O)c1sc2nc3c(cc2c1N)CCCC3	-	-	-	-	0	-
O=C(CSC1CC(=O)N(CCc2ccccc2)C1=O)Nc1ccc(Br)cc1 (stereo not given)	0	0	0	0	0	0
CCc1ccccc1NC(=O)C1COc2ccccc2C1 (stereo not given)	0	-	-	-	-	-
COc1cc(OC)cc(C(=O)NCC2CCCO2)c1 (stereo not given)	0	0	0	25µM	0	0
Cc1ccc(C2=NN3C(C2)c2ccccc2OC32C(=O)Nc3ccccc32)cc1 (stereo not given)	?	0	?	0	0	0
COC(=O)c1cc(=O)n(Cc2ccc(OC)c(OC)c2)c(=Nc2ccc(F)cc2)s1	?	0	0	0	0	0
COc1cccc(NCc2cc3c(C(C)(C)C)nn(-c4ccccc4)c3[nH]c2=O)c1	0	0	12.6µM	?	0	0
C=CCN1C(=O)C(CC(=O)NCC)SC1=Nc1ccc(S(N)(=O)=O)cc1 (stereo not given)	0	0	0	0	-	0
CC(C)(C)C(=O)N1CCN(c2ccc([N+](=O)[O-])c(NCc3cccnc3)c2)CC1	0	0	?	-	-	-
SMILES	LMNA splice mod	Luc counter	ALDH1A1 inh	HPGD inh	IMPase inh	PNC assembly inh
S=C(NCc1ccccn1)Nc1ccc(Cl)c(Cl)c1	0	0	11µM	16µM	0	0
CSc1ccccc1N=CC1=C(O)CC(C)(C)CC1=O	0	0	2µM	0	0	-100
NNc1nnc(-c2ccccc2)c(-c2ccccc2)n1	?	0	13µM	0	0	?
Cc1c(CNC(=O)c2cnn3c2NC(c2ccc(Br)cc2)CC3C(F)(F)F)cnn1C (stereo not given)	0	0	0	0	0	-123.0
O=C(Cc1ccccc1)NCc1ccc2c(c1)OCO2	0	0	0	32µM	0	0
CCOc1ccccc1NC(=O)CSc1nnnn1Cc1ccccc1	0	0	0	0	0	-82
O=C(O)c1ccc(N/N=C/c2ccc3c(c2)OCO3)cc1	?	3.98µM	0	-	-	-
N#C/C(=C/c1ccc(F)cc1)C(N)=S	-	0	25.1µM	-	-	-
O=C(On1c(-c2ccccc2)nc2ccccc2c1=O)c1ccco1	0	0	8.9µM	?	0	0
Cn1cccc1-c1cc(C(=O)N2CCc3c([nH]c4ccccc34)C2c2ccccn2)[nH]n1 (stereo not given)	-	0	13µM	-	-	-
Cc1ccc2c(c1)N(C(=O)N1CCC(C(=O)NC3CCCCCC3)CC1)CC(C)O2 (stereo not given)	0	-	-	-	-	-
Cc1c(/C=N/NC(=O)c2sc3ccccc3c2Cl)cnn1C	0	0	20µM	0	0	0
COc1ccc(CNC(=O)C2CCCN(C(=O)N3CCOc4ccccc43)C2)cc1 (stereo not given)	0	-	-	-	-	-
COC(=O)CN1C(=S)N(c2ccc(OC)cc2)C(=O)C1CC(=O)Nc1ccc(F)cc1 (stereo not given)	0	0	?	-	-	-
Cc1cc(N)ccc1-n1c(C)ccc1C	?	0	10µM	0	0	0
N#C/C(=N\Nc1ccc(S(=O)(=O)N2CCCCC2)cc1)C(N)=S	?	0	12.6µM	0	-	0
